{
  "source": "the supplement of paper PMC8387472",
  "note": "Counter-ions that a name gives are not always drawn. ± gives the standard deviation of the averaged measurements.",
  "data": [
    {"system": "mESC LDLR-Dup GFP reporter (SpCas9 MH-deletion repair)", "assay": "fraction of GFP+ cells relative to DMSO control (fold change); higher = more MH-deletion repair to in-frame LDLR (or more editing)", "conditions": "2 µM; 7 days post-transfection", "values": [
      {"smiles": "O=C(O)c1cn(C2CC2)c2cc(N3CCNCC3)c(F)cc2c1=O", "note": "[Ciprofloxacin]", "fraction of GFP+ cells": "1.01 ± 0.28"},
      {"smiles": "N#CSc1cc(SC#N)c(N)nc1N", "fraction of GFP+ cells": "1.23 ± 0.14"},
      {"smiles": "Nc1nc2n[nH]nc2c(=O)[nH]1", "note": "[Azaguanine-8]", "fraction of GFP+ cells": "1.43 ± 0.23"},
      {"smiles": "CC(C)(Oc1ccc(CCNC(=O)c2ccc(Cl)cc2)cc1)C(=O)O", "note": "[Bezafibrate]", "fraction of GFP+ cells": "1.52 ± 0.58"},
      {"smiles": "N#Cc1cnc(Nc2cc(NC[C@H]3CNCCO3)c(C(F)(F)F)cn2)cn1", "fraction of GFP+ cells": "1.18 ± 0.1"},
      {"smiles": "Cn1c(=O)cc(C(=O)Nc2ccc3c(c2)OCCO3)c2ccccc21", "fraction of GFP+ cells": "0.931 ± 0.27"},
      {"smiles": "CCCCCCCCCCCCCC(=S)NCCCC[C@H](NC(=O)OCc1ccccc1)C(=O)Nc1ccccc1", "note": "[Thiomyristoyl]", "fraction of GFP+ cells": "0.948 ± 0.9"},
      {"smiles": "NC(=O)c1ncn([C@@H]2O[C@H](CO)[C@@H](O)[C@H]2O)c1O", "note": "[Mizoribine]", "fraction of GFP+ cells": "1.05 ± 0.12"},
      {"smiles": "C[C@H](NC(=O)CCc1nc2ccccc2c(=O)[nH]1)c1ccccc1", "fraction of GFP+ cells": "0.781 ± 0.051"},
      {"smiles": "CC(=O)c1cc([N+](=O)[O-])c(Sc2ccc(F)cc2F)s1", "fraction of GFP+ cells": "0.785 ± 0.22"},
      {"smiles": "O=C1NCCc2[nH]c(-c3ccncc3)cc21", "fraction of GFP+ cells": "1.61 ± 0.078"},
      {"smiles": "O=C(Nc1ccc(O)c(C(=O)O)c1)c1cccc(NC(=O)c2ccco2)c1", "fraction of GFP+ cells": "1.66 ± 0.41"},
      {"smiles": "O=C(NCc1ccccc1)c1csc(Nc2ccncn2)n1", "note": "[Thiazovivin]", "fraction of GFP+ cells": "0.987 ± 0.18"},
      {"smiles": "CNC1CCCN(c2c(F)cc3c(=O)c(C(=O)O)cn(C4CC4)c3c2OC)C1", "note": "(stereo not given) [Balofloxacin]", "fraction of GFP+ cells": "0.978 ± 0.15"},
      {"smiles": "N=C1CCCN1Cc1[nH]c(=O)[nH]c(=O)c1Cl", "note": "[Tipiracil hydrochloride]", "fraction of GFP+ cells": "0.837 ± 0.26"},
      {"smiles": "O=c1[nH]c(=O)n([C@H]2C[C@H](O)[C@@H](CO)O2)cc1C(F)(F)F", "note": "[Trifluridine]", "fraction of GFP+ cells": 2.69},
      {"smiles": "O=c1c(O)c(-c2ccc(O)c(O)c2)oc2cc(O)cc(O)c12", "note": "[Quercetin]", "fraction of GFP+ cells": "1.4 ± 0.93"},
      {"smiles": "CN1CCc2c(c3ccccc3n2Cc2ccc(C(=O)NO)cc2)C1", "note": "[Tubastatin A]", "fraction of GFP+ cells": "0.802 ± 0.093"},
      {"smiles": "COc1cccc2oc(-c3ccccc3)cc(=O)c12", "note": "[5-methoxyflavone]", "fraction of GFP+ cells": "0.869 ± 0.26"},
      {"smiles": "O=C(c1ccc(Cl)cc1Cl)n1nnc2ccccc21", "fraction of GFP+ cells": "0.756 ± 0.056"},
      {"smiles": "CO[C@H]1/C=C/O[C@@]2(C)Oc3c(C)c(O)c4c(O)c(c(/C=N/N5CCN(C)CC5)c(O)c4c3C2=O)NC(=O)/C(C)=C\\C=C\\[C@H](C)[C@H](O)[C@@H](C)[C@@H](O)[C@@H](C)[C@H](OC(C)=O)[C@@H]1C", "note": "[Rifampin]", "fraction of GFP+ cells": "2.38 ± 0.52"},
      {"smiles": "CCn1cc(C(=O)O)c(=O)c2ccc(C)nc21", "note": "[Nalidixic acid]", "fraction of GFP+ cells": "1.08 ± 0.015"},
      {"smiles": "C=CCc1ccc(O)c(-c2cc(CC=C)ccc2O)c1", "note": "[Magnolol]", "fraction of GFP+ cells": "0.713 ± 0.084"},
      {"smiles": "CC(C)(O)[C@@H]1CC[C@](C)([C@H]2[C@@H](O)C[C@@]3(C)[C@@H]4C[C@H](O)[C@H]5C(C)(C)[C@@H](O)CC[C@@]56C[C@@]46CC[C@]23C)O1", "note": "[Cycloastragenol]", "fraction of GFP+ cells": "0.966 ± 0.08"},
      {"smiles": "OCc1ccc(-c2ccc(-c3ccc(CO)s3)o2)s1", "fraction of GFP+ cells": "0.657 ± 0.23"},
      {"smiles": "COc1ccc(S(=O)(=O)NCc2ccc(C(=O)NCCc3ccc(Cl)cn3)cc2)cc1", "fraction of GFP+ cells": "0.936 ± 0.16"},
      {"smiles": "Cc1cccc(Nc2cc(Cl)nc(SCC(=O)O)n2)c1C", "fraction of GFP+ cells": "1.56 ± 0.58"},
      {"smiles": "CCCC(CCC)C(=O)O", "note": "[valproic acid]", "fraction of GFP+ cells": "0.696 ± 0.13"},
      {"smiles": "COc1cccc2c1c(O)c(C(=O)N(C)c1ccc(C(F)(F)F)cc1)c(=O)n2C", "note": "[Tasquinimod]", "fraction of GFP+ cells": "0.837 ± 0.12"},
      {"smiles": "NC(=O)c1cc(F)cc2c1C(=O)N(C1CCN(C3CCC(F)(F)CC3)CC1)C2", "fraction of GFP+ cells": "0.792 ± 0.12"},
      {"smiles": "CCc1nc(N)nc(N)c1-c1ccc(Cl)cc1", "note": "[Pyrimethamine]", "fraction of GFP+ cells": "1.5 ± 1.2"},
      {"smiles": "CSc1nc2cc(Cl)c(Oc3cccc(Cl)c3Cl)cc2[nH]1", "note": "[Triclabendazole]", "fraction of GFP+ cells": "1.67 ± 0.26"},
      {"smiles": "CN(C)Cc1ccc(-c2nc3cccc4c3n2CCNC4=O)cc1", "fraction of GFP+ cells": "0.517 ± 0.015"},
      {"smiles": "Cn1cc(-c2cnn3c(N)c(Br)c([C@@H]4CCCNC4)nc23)cn1", "fraction of GFP+ cells": "0.689 ± 0.069"},
      {"smiles": "O=C(Nc1ccncc1)c1cc([N+](=O)[O-])ccc1Cl", "fraction of GFP+ cells": "1.74 ± 0.44"},
      {"smiles": "Cc1ccc(C)c(OCCCC(C)(C)C(=O)O)c1", "note": "[Gemfibrozil]", "fraction of GFP+ cells": "1.46 ± 0.29"},
      {"smiles": "CN(C)c1nc(N(C)C)nc(N(C)C)n1", "note": "[Altretamine]", "fraction of GFP+ cells": "1.41 ± 0.41"},
      {"smiles": "CC(C)(Oc1ccc(C2CC2(Cl)Cl)cc1)C(=O)O", "note": "(stereo not given) [Ciprofibrate]", "fraction of GFP+ cells": "1.74 ± 0.1"},
      {"smiles": "O=C(CCCCCCNC(=O)c1cnc(N(c2ccccc2)c2ccccc2)nc1)NO", "note": "[Ricolinostat (ACY-1215)]", "fraction of GFP+ cells": "0.968 ± 0.11"},
      {"smiles": "COc1nc(N)nc2c1ncn2[C@@H]1O[C@H](CO)[C@@H](O)[C@@H]1O", "note": "[Nelarabine]", "fraction of GFP+ cells": "1.12 ± 0.14"}
    ]}
  ]
}
